Experimental data: PubChem BioAssay (Tox21)
Results filed as inconclusive are left out. The source made the active and inactive calls. Calls come from the whole dose curve; as a rule, active = well fitted curve in the direction sought with a large enough effect in the repeat runs; inconclusive = weak or mixed curves; inactive = no such curve, though single readings can be large; an effect the other way counts as inactive or inconclusive.

Tests used:
[1] = Caspase-3/7 induction in CHO-K1 cells by small molecules, qHTS cell viability counter screen (AID 1346979); note: nearly all actives have a fitted effect of over 35% in size
Method in brief: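 Multiplexed with Caspase-Glo 3/7 in CHO-K1 cells, this counter screen added CellTiter-Fluor after 16hr of compound exposure and recorded fluorescence 1hr later.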

[2] = Caspase-3/7 induction in CHO-K1 cells by small molecules, qHTS assay (AID 1346980); note: nearly all actives have a fitted effect of over 15% in size
Method in brief: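 Wild-type CHO-K1 cells exposed to compounds for 17hr at 37 C, 5% CO2. Caspase-3/7 activity then measured by Caspase-Glo 3/7 luminescence after 30min at room temperature.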

[3] = Caspase-3/7 induction in HepG2 cells by small molecules, qHTS cell viability counter screen (AID 1346981); note: series mostly up to about 92 µM; nearly all actives have a fitted effect of over 30% in size
Method in brief: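 HepG2, WT, 2,000 cells/well; 5 hr pre-incubation 37 C/5% CO2; compound pin-transferred from DMSO; 16 hr exposure; CellTiter-Fluor, 1 hr; fluorescence read.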

[4] = target: Nuclear receptor subfamily 1 group I member 2 (Homo sapiens) (UniProt O75469); assay: Human pregnane X receptor (PXR) small molecule agonists, qHTS assay (AID 1346982); note: nearly all actives have a fitted effect of over 35% in size
Nuclear receptor subfamily 1 group I member 2 (Homo sapiens), sequence (O75469 whole entry, looked up): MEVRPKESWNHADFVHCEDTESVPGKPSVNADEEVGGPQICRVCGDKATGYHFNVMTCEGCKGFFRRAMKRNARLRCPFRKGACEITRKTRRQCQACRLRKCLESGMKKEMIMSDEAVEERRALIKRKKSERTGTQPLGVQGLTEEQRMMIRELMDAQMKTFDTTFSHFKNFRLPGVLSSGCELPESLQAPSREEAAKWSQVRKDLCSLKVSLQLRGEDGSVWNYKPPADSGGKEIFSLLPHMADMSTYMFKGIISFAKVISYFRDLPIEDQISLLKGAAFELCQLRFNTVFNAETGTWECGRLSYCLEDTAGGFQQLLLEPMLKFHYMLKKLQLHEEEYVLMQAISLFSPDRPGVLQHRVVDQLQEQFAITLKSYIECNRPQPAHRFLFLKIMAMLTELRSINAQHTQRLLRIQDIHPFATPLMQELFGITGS
Method in brief: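 Luciferase signal from ONE-Glo (30 min, room temperature) measured activation of hPXR-driven CYP3A4 reporter expression in PXR-Luc HepG2 cells treated with compounds for 24 hr at 37 C.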

[5] = target: Cytochrome P450 2C19 (Homo sapiens) (UniProt P33261); assay: Cytochrome P450 Family 2 Subfamily C Member 19 (CYP2C19) small molecule antagonists: luciferase reporter qHTS assay (AID 1671197); note: series mostly up to about 120 µM; nearly all actives have a fitted effect of over 65% in size
Cytochrome P450 2C19 (Homo sapiens), sequence (P33261 whole entry, looked up): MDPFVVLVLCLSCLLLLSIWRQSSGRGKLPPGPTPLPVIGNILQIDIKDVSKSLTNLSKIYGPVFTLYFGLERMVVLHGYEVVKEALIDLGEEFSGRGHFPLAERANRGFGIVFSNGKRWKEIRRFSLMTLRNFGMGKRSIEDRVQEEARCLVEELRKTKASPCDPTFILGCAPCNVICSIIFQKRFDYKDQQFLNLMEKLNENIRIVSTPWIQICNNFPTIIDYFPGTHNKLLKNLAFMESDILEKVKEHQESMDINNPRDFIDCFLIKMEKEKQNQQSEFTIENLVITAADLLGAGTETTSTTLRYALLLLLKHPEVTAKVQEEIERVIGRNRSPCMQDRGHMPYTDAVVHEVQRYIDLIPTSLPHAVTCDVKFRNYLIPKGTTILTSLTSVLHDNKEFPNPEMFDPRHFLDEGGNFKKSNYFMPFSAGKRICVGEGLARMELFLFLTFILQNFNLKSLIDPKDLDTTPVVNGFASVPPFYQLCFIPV
Method in brief: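 Light output is proportional to CYP2C19 activity: proluciferin substrate is converted to luciferin, then detected by a luciferin detection reagent that also stops the 1 h, 37C NADPH-driven reaction. Ketoconazole serves as positive control.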

[6] = target: Cytochrome P450 2D6 (Homo sapiens) (UniProt P10635); assay: Cytochrome P450 Family 2 Subfamily D Member 6 (CYP2D6) small molecule antagonists: luciferase reporter qHTS assay (AID 1671196); note: series mostly up to about 120 µM; nearly all actives have a fitted effect of over 50% in size
Cytochrome P450 2D6 (Homo sapiens), sequence (P10635 whole entry, looked up): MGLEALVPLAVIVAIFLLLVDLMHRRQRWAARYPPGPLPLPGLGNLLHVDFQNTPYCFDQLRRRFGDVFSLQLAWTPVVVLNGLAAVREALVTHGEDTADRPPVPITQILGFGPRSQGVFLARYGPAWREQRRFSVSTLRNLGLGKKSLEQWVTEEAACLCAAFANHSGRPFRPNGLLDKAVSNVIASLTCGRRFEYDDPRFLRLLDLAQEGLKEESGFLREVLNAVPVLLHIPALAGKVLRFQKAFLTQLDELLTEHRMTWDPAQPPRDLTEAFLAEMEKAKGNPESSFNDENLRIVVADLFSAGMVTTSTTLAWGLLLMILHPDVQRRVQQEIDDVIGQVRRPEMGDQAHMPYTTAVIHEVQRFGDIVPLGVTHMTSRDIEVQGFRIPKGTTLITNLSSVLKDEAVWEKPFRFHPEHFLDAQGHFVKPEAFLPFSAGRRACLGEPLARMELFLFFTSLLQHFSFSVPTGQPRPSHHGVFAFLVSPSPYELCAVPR
Method in brief: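 Read-out is luminescence from luciferin formed by CYP2D6 turnover of a proluciferin substrate, recorded as relative luminescence units. Reactions ran 1 h at room temperature after NADPH regeneration solution was added.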

[7] = target: Cytochrome P450 2C9 (Homo sapiens) (UniProt P11712); assay: Cytochrome P450 Family 2 Subfamily C Member 9 (CYP2C9) small molecule antagonists: luciferase reporter qHTS assay (AID 1671198); note: series mostly up to about 120 µM; nearly all actives have a fitted effect of over 50% in size
Cytochrome P450 2C9 (Homo sapiens), sequence (P11712 whole entry, looked up): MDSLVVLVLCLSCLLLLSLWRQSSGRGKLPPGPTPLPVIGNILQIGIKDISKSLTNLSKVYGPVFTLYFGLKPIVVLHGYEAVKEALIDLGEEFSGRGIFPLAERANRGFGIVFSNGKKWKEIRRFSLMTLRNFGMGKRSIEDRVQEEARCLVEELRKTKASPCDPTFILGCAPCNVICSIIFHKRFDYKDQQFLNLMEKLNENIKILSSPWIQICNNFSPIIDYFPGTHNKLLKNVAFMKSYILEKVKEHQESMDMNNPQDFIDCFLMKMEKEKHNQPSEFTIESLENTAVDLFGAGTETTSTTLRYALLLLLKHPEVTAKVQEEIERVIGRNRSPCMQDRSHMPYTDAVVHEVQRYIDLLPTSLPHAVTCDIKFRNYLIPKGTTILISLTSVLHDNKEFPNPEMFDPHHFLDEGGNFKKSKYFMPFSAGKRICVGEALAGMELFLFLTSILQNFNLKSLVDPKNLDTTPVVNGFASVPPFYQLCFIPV
Method in brief: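 P450-Glo proluciferin substrate with CYP2C9 enzyme; 10 min RT preincubation, then NADPH regeneration 1 h at 37C; luciferin detection reagent 20 min RT, luminescence in relative luminescence units.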

[8] = target: Nuclear receptor subfamily 1 group I member 2 (Rattus norvegicus) (UniProt Q9R1A7); assay: Rat pregnane X receptor (rPXR) activation by small molecules, qHTS assay (AID 1346983); details: rPXR luciferase reporter cells, One-Glo luminescence, 24 h; hits give high values; note: nearly all actives have a fitted effect of over 20% in size
Nuclear receptor subfamily 1 group I member 2 (Rattus norvegicus), sequence (Q9R1A7 whole entry, looked up): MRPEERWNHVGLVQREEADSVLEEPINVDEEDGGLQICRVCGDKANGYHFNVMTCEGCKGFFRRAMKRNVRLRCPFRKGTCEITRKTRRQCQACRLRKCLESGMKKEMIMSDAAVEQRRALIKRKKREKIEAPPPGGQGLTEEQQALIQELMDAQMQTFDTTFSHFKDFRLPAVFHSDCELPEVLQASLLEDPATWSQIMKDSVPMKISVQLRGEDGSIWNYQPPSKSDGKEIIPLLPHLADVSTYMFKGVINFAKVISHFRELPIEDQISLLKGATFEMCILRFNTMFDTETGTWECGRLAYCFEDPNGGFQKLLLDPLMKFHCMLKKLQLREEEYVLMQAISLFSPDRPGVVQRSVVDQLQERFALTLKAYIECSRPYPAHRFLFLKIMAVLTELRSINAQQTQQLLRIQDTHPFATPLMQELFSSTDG
Method in brief: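 Cell-based rPXR activation assay: rPXR cells, 2,000 per well, rested 5hr at 37 C, then exposed to compounds in DMSO for 24 hr at 37 C. Luciferase activity read by One-Glo luminescence after 30 min at room temperature.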

[9] = target: Nuclear receptor subfamily 1 group I member 2 (Homo sapiens) (UniProt O75469); assay: CYP3A4 induction through human pregnane X receptor (PXR) by small molecules, qHTS assay (AID 1346984); note: nearly all actives have a fitted effect of over 40% in size; note: potency is the fitted concentration of half-maximal effect
Method in brief: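 Luminescence readout: luciferase signal after One-Glo (30 min, room temperature), following 3 h at 37C with 3uM final Luciferin-IPA P450 substrate. Cells were DPX-2 (HepG2, PXR/CYP3A4-luc co-transfected) dosed for 24 h.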
% is set by controls: 0 for no effect and ±100 for the full control effect.

COCCOCCOCCOCCO
inactive: Potency [1] | outcome [2] | Potency [3] | Potency [4] | Potency [5]

CCCCN
inactive: Potency [1] | outcome [2] | Potency [4]

C[Si](C)(C)C
inactive: Potency [1] | outcome [2] | Potency [3] | Potency [6] | Potency [5] | Potency [7]

Oc1cn2c(n1)Nc1ccc(Cl)c(Cl)c1C2
inactive: activity change, negative = cytotoxicity [1] -2.03% [at 19 µM] | caspase-3/7 activation [2] -0.902% [at 19 µM] | activity change, negative = cytotoxicity [3] 6.29% [at 19 µM] | max activation [8] 0.479% | Potency [9] | activity change, negative = inhibition [5] 3% [at 23.6 µM]

Nc1nnc(-c2cccc(Cl)c2Cl)c(N)n1
inactive: Potency [1] | outcome [2] | Potency [3] | Potency [5]

O=C(CCN1CCN(CCO)CC1)N1c2ccccc2Sc2ccc(C(F)(F)F)cc21
active: Potency [9] 10 µM
inactive: Potency [1] | outcome [2] | Potency [3] | max activation [8] -2.18% | Potency [6] | Potency [5] | Potency [7]

CC(C)=O
inactive: Potency [1] | outcome [2] | Potency [3] | max activation [8] -0.452% | Potency [5]

CNC(=O)[C@H]1O[C@@H](n2cnc3c(NCc4cc(Cl)ccc4OCc4cc(C)no4)ncnc32)[C@H](O)[C@@H]1N
inactive: Potency [1] | outcome [2] | Potency [4] | Potency [6] | Potency [5]

CC1COc2ccccc2N1 (stereo unspecified)
inactive: Potency [1] | outcome [2] | Potency [4] | Potency [6]
